Each structure is given as a SMILES string. Results filed as inconclusive are left out. Activity calls are given as the source filed them. Calls come from the whole dose curve; as a rule, active = well fitted inhibition curve with a large enough effect; inconclusive = small, poorly fitted or top-dose-only effect; inactive = flat fitted curve, though single readings scatter.

Experiment in all cases: qHTS profiling for inhibitors of Plasmodium falciparum proliferation (AID 504749); note: nearly all actives have a fitted effect of over 60% in size
Common to all, as to details: P. falciparum in erythrocytes, SYBR Green DNA, 72 h; series mostly up to 28.7 µM
A general note: qHTS replaces the single test concentration by a dilution series.

One experiment concerns 3D7. The essentials:
(§1)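 Infected RBCs, 0.3% parasitemia/2.5% Hct final; cpd 72 h, 37 C, 5% CO2; lysis buffer with saponin/triton/SYBR Green I, o/n RT dark; FI 485/535; norm. to artemisinin (0.29 uM) and DMSO.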

The test system of the next experiment is 7G8. The method, boiled down: as §1
In a further experiment the test system is AA1029. The method, boiled down: as §1
In another experiment the test system is AS120. The essentials:
as §1

The test system of a further experiment is ATS189. The method, boiled down:
as §1

A further experiment concerns ATS95. The essentials: as §1
A further experiment relates to C2A. The essentials:
as §1

The next experiment concerns CP185. The method, boiled down:
as §1

The next experiment has as its system CP191. The essentials:
as §1

For the next experiment, the system named is CP192. The essentials: as §1
Potency is the fitted concentration of half-maximal effect.

In the case of `C[N+](C)(C)CCCCCCCCCC[N+](C)(C)C`, the Potency was 5.62 µM (active) with 3D7; 5.01 µM (active) with 7G8; 5.62 µM (active) in the experiment with AA1029; 3.16 µM (active) in the experiment on AS120; 4.47 µM (active) with ATS189; 3.16 µM (active) in the experiment with ATS95. Moreover, the Potency in the experiment on C2A was 5.62 µM (active); with CP185, 4.47 µM (active); in the experiment with CP191, 3.55 µM (active); with CP192, 1.9 µM (active).
On to `O=C(O)CN(CCOCCOCCN(CC(=O)O)CC(=O)O)CC(=O)O`, for which the Potency result in the experiment with 3D7, in the experiment on 7G8, with AA1029, in the experiment with AS120, in the experiment on ATS189 and with ATS95 was “inactive” each time. The Potency result with C2A, in the experiment on CP185, with CP191 and with CP192 was “inactive” in each case.
With `CCOC(=O)c1cnc2c(cnn2CC)c1NN=C(C)C`, the Potency result in the experiment on 3D7, with AA1029, in the experiment on AS120, with ATS189, in the experiment on ATS95 and in the experiment on C2A was “inactive” each time. Further, the Potency result in the experiment on CP185, in the experiment on CP191 and with CP192 was “inactive” throughout. In addition, the Potency with 7G8 was 11.2 µM (active).
As to `CCN1CCC[C@H]1CNC(=O)c1c(O)c(Cl)cc(Cl)c1OC`, the Potency result in the experiment with 3D7, in the experiment on 7G8, in the experiment with AA1029, in the experiment on AS120, with ATS189 and in the experiment on ATS95 was “inactive” throughout. For the same molecule, the Potency entry with C2A, in the experiment on CP185, with CP191 and with CP192 was “inactive” each time.
Take `CC(=O)Nc1nnc(S(N)(=O)=O)s1`: the Potency result in the experiment on 3D7, with 7G8, with AA1029, in the experiment on AS120, in the experiment with ATS189 and in the experiment with ATS95 was “inactive” throughout. Moreover, the Potency entry in the experiment with C2A, in the experiment with CP185, in the experiment on CP191 and in the experiment on CP192 was “inactive” each time.
With `CCO/C([O-])=N/c1c[n+](N2CCOCC2)no1`, the Potency entry in the experiment on 3D7, with 7G8, in the experiment on AA1029, with AS120, in the experiment with ATS189 and in the experiment with ATS95 was “inactive” in each case. Besides, the Potency entry with C2A, in the experiment with CP185, in the experiment on CP191 and in the experiment on CP192 was “inactive” each time.
As to `C[N+](C)(C)CCOC(N)=O`, the Potency entry with 3D7, in the experiment on 7G8, in the experiment on AA1029, with AS120, in the experiment on ATS189 and with ATS95 was “inactive” each time. The Potency result with C2A, in the experiment on CP185, with CP191 and in the experiment on CP192 was “inactive” each time.
As for `CCN(CC)CCNC(=O)c1ccc(NC(C)=O)cc1`, the Potency entry in the experiment on 3D7, in the experiment on 7G8, with AA1029, in the experiment on AS120, with ATS189 and with ATS95 was “inactive” each time. In addition, the Potency entry in the experiment with C2A, with CP185, in the experiment on CP191 and in the experiment on CP192 was “inactive” each time.
For `Cc1nnc(SCC2=C(C(=O)O)N3C(=O)[C@@H](NC(=O)Cn4cnnn4)[C@H]3SC2)s1`, the Potency result in the experiment with 3D7, in the experiment with 7G8, with AA1029, in the experiment on AS120, in the experiment on ATS189 and in the experiment with ATS95 was “inactive” throughout. Besides, the Potency entry in the experiment with C2A, in the experiment with CP185, with CP191 and with CP192 was “inactive” in each case.
In the case of `CSc1ccc(C(=O)c2[nH]c(=O)[nH]c2C)cc1`, the Potency result with 3D7, in the experiment on 7G8, in the experiment with AA1029, in the experiment with AS120, with ATS189 and in the experiment on ATS95 was “inactive” in each case. Also, the Potency result in the experiment with C2A, in the experiment on CP185, with CP191 and in the experiment on CP192 was “inactive” throughout.
Take `O=C(CCNNC(=O)c1ccncc1)NCc1ccccc1`: the Potency result in the experiment on 3D7, in the experiment on 7G8, in the experiment on AA1029, in the experiment with AS120, in the experiment on ATS189 and in the experiment with ATS95 was “inactive” throughout. Also, the Potency entry in the experiment with C2A, in the experiment on CP185, in the experiment with CP191 and with CP192 was “inactive” each time.
For the molecule `CCN(CC)CCNC(=O)c1cc(S(C)(=O)=O)ccc1OC`, the Potency entry in the experiment on 3D7, in the experiment with 7G8, with AA1029, in the experiment on AS120, in the experiment on ATS189 and in the experiment on ATS95 was “inactive” each time. In addition, the Potency entry in the experiment on C2A, in the experiment on CP185 and with CP191 was “inactive” each time.
As for `CC(C)(C)c1ccc(C(=O)CCCN2CCC(OC(c3ccccc3)c3ccccc3)CC2)cc1`, the Potency in the experiment on 3D7 was 7.94 µM (active); in the experiment with 7G8, 3.55 µM (active); with AA1029 it was 10 µM (active); in the experiment with AS120 it was 6.31 µM (active); in the experiment with ATS189, 10 µM (active); in the experiment with ATS95, 8.91 µM (active).
`C[N+](C)(C)CCOC(=O)CCC(=O)OCC[N+](C)(C)C`: the Potency result in the experiment with 3D7, in the experiment on 7G8, with AA1029, with AS120, in the experiment with ATS189 and in the experiment on ATS95 was “inactive” throughout. The Potency entry in the experiment with C2A, in the experiment with CP185, with CP191 and in the experiment with CP192 was “inactive” each time.
In the case of `CC(C)(Oc1ccc(CCNC(=O)c2ccc(Cl)cc2)cc1)C(=O)O`, the Potency entry in the experiment with 3D7, in the experiment with 7G8, with AA1029, in the experiment on AS120, in the experiment with ATS189 and with ATS95 was “inactive” in each case. The Potency entry in the experiment on C2A, with CP185, in the experiment with CP191 and with CP192 was “inactive” in each case.
Turning to `C[C@H](CS)C(=O)N1CCC[C@H]1C(=O)O`, the Potency entry with 3D7, with 7G8, in the experiment on AA1029, in the experiment with AS120, in the experiment on ATS189 and in the experiment on ATS95 was “inactive” each time. The Potency entry with C2A, with CP185 and in the experiment on CP191 was “inactive” throughout.
Regarding `Nc1c2c(nc3ccccc13)CCCC2O` (centres undefined), the Potency result with 3D7, in the experiment with 7G8, in the experiment with AA1029, in the experiment on AS120, in the experiment with ATS189 and in the experiment with ATS95 was “inactive” in each case. In addition, the Potency result with C2A, in the experiment on CP185, in the experiment with CP191 and in the experiment with CP192 was “inactive” throughout.
Consider `CCN1CCc2nc(N)oc2CC1`, for which the Potency result in the experiment on 3D7, in the experiment with 7G8, with AA1029, with AS120, in the experiment on ATS189 and in the experiment with ATS95 was “inactive” in each case. Besides, the Potency entry in the experiment on C2A, in the experiment with CP185, in the experiment on CP191 and with CP192 was “inactive” each time.
Consider `NCCCNCCSP(=O)(O)O`, for which the Potency entry with 3D7, with 7G8, in the experiment with AA1029, in the experiment on AS120, in the experiment on ATS189 and in the experiment with ATS95 was “inactive” in each case. The Potency entry with C2A, in the experiment with CP185, with CP191 and in the experiment on CP192 was “inactive” each time.

(Values after PubChem BioAssay (NCATS).)
